The record followed here is article PMC4336329 (PLoS ONE, 2015).

Among all 310,000 compounds or so, about 14,000 (4.5%) showed an effect of 50% or more. Effects have a minus sign here. What follows is part of a selection rich in strong results, with near analogues and random picks from the rest.
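Note: peak tail current of the secondary pulse compared with the same well before compound.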

In the test the target is human ether-à-go-go-related gene (hERG) potassium channel (human, UniProt Q12809). Briefly: primary screen, population patch clamp on CHO cells stably expressing hERG; higher = less effect of the substance.
Chain of human ether-à-go-go-related gene (hERG) potassium channel (Q12809 whole entry, looked up): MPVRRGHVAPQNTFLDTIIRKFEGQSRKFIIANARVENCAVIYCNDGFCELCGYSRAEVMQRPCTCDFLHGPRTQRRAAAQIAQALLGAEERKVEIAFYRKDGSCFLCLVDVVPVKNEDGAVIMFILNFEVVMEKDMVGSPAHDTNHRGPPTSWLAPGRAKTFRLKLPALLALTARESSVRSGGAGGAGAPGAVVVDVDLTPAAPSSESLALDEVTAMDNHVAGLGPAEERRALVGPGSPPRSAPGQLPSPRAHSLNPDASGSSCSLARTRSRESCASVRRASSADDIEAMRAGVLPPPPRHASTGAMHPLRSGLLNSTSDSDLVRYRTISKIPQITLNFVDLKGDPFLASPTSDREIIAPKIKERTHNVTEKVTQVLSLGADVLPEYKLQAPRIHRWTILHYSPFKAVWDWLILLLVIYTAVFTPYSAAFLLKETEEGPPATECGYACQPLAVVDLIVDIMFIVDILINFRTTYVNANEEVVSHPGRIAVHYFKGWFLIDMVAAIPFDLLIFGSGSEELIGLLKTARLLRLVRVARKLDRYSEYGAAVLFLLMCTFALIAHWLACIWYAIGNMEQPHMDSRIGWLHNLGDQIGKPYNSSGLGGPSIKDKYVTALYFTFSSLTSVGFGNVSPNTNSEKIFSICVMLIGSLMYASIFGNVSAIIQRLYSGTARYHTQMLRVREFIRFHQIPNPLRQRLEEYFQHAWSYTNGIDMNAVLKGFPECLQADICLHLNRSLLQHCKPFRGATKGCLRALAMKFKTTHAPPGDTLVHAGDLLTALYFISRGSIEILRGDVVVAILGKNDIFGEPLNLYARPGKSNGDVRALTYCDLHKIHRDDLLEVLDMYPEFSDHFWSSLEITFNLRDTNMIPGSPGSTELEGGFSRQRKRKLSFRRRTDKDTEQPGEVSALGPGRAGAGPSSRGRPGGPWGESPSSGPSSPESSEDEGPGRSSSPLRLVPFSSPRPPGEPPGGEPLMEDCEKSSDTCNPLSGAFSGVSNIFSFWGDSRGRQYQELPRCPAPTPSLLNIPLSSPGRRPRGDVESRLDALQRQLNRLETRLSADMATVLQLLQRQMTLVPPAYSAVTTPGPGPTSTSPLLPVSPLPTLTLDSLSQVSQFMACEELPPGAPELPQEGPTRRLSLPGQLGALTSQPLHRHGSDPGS
Turning to `O=C(CSc1nc2c(oc3ccccc32)c(=O)n1CC1CCCO1)NCc1ccccc1` (stereo not drawn), the “hERG current change (%, negative = inhibition) at 10uM” value was -15.8%. With `Cc1ccc(S(=O)(=O)N2CCN(C(=O)c3ccc(N4CCCCC4)c([N+](=O)[O-])c3)CC2)cc1` the figure was -10.2%.

Regarding `O=C(c1cnn(C(=O)c2cccc(S(=O)(=O)N3CCOCC3)c2)c1)c1cc(Cl)cc(Cl)c1O`, the “hERG current change (%, negative = inhibition) at 10uM” value worked out at -44.5%. With `CCCn1c(=N)c(C#N)cc2c(=O)n3cccc(C)c3nc21` the figure was -53%. To `CCOc1cc2sc(N3CCC(C(=O)NCCCN4CCCC4=O)CC3)nc2cc1Br` belongs -60.5%. In the case of `Cc1ccc(C(=O)NC(=S)Nc2ccccc2C)cc1`, the “hERG current change (%, negative = inhibition) at 10uM” value amounted to -0.104%. To `CC(=O)N1CCN(CCN2C(C)=CC(=C(C#N)C#N)C=C2C)CC1` belongs -3.8%; to `O=C(Nc1cc(C(F)(F)F)ccc1N1CCCCC1)c1ccco1`, 21.2%.

For `O=C(NCC1CCCO1)c1ccccc1-c1nc(-c2ccc(F)cc2)no1` (stereo not drawn), the “hERG current change (%, negative = inhibition) at 10uM” value is -31.1%.

On to `Br.COc1ccc(-c2nc(NC3=NCCCCC3)sc2C)cc1`, for which the “hERG current change (%, negative = inhibition) at 10uM” value is listed as -26.6%. With `CN(C)CCCNc1ncnc2oc(-c3ccccc3)c(-c3ccccc3)c12` the figure was -69.5%.

For `Cc1ccc(Cn2nnnc2CN2CCC(n3nnc4ccccc43)CC2)cc1.Cl`, the “hERG current change (%, negative = inhibition) at 10uM” value was -53.9%. With `CC(NC(=O)Cn1cc(C(=O)C2CC2)c2ccccc21)c1ccccc1` (stereo not drawn) the figure was 4.74%; with `O=C(c1cc(-c2ccc(Cl)c(Cl)c2)on1)N1CCOCC1`, -14.1%.

For `O=C(CCCCCl)Nc1c2c(nc3ccccc13)CCC2`, the “hERG current change (%, negative = inhibition) at 10uM” value is on record as -23.6%.

As to `CCc1cccc2c1Sc1ccccc1CC2N1CCNCC1.CS(=O)(=O)O` (stereo not drawn), the “hERG current change (%, negative = inhibition) at 10uM” value came out at -31.1%. For the compound `COc1cccc(C2c3[nH]c4ccccc4c3C[C@H]3C(=O)N(CCCCCO)CC(=O)N23)c1` (stereo partly drawn), the “hERG current change (%, negative = inhibition) at 10uM” value is -64.9%.

For `Cc1ccc(-c2noc(C3CCCN(C(=O)c4ccccc4)C3)n2)o1` (stereo not drawn), the “hERG current change (%, negative = inhibition) at 10uM” value turned out to be -13.1%.

Take `COc1ccccc1CN1CCc2c([nH]c3ccccc23)C1`: the “hERG current change (%, negative = inhibition) at 10uM” value is -23%. To `O=C(c1ccc(N2CCCC2)c([N+](=O)[O-])c1)N1CCN(S(=O)(=O)c2ccc(Cl)cc2)CC1` belongs -36.2%; to `COc1cc(NC(=O)CSCc2ccc(Cl)cc2)c(C(=O)O)cc1OC`, 13.6%; to `Cc1ccc2nc3c(cc(C(=O)NCC4CCCO4)c(=N)n3CCCOC(C)C)c(=O)n2c1` (stereo not drawn), -71.8%. To `CCOc1ccc(-n2c(C)cc(C(=O)NS(=O)(=O)c3ccc(C)cc3)c2C)cc1` belongs -32.3%; to `Cc1ccc(CNC(=O)CCC(=O)N2CC(C)Oc3ccccc32)cc1` (stereo not drawn), -28%. With `O=C(N/N=C/c1ccco1)c1ccc(OCc2ccccc2)cc1` the figure was 10.9%; with `Fc1ccc(N2CCN(Cc3cn[nH]c3-c3ccccc3)CC2)cc1`, -59.2%.

Take `O=C(COC(=O)c1cc(-c2ccccc2)nc2ccccc12)NCC1CCCO1` (stereo not drawn): the “hERG current change (%, negative = inhibition) at 10uM” value is given as -22.4%. To `Cc1ccc(C(=O)N2CCN(c3ccc(NC(=O)c4ccc(Br)o4)cc3)CC2)cc1` belongs -68.8%; to `O=[N+]([O-])c1ccc(C(O)CNC(=S)Nc2ccccc2)cc1` (stereo not drawn), -11.6%; to `O=C(O)C(=O)/C(=C\c1ccccc1)c1ccc2ccccc2n1`, 13.9%.

Consider `O=C(c1ccccc1Cl)N1CCC(c2nc3c(nnn3Cc3ccco3)c(=O)[nH]2)CC1`, for which the “hERG current change (%, negative = inhibition) at 10uM” value is -22.1%. Take `Cc1cc(-c2ccccc2)nc(SCc2ccc(C(=O)O)o2)n1`: the “hERG current change (%, negative = inhibition) at 10uM” value is -3.89%. With `O=c1c(-c2ccnn2-c2ccc(F)cc2)cnc2n1CCS2`, the “hERG current change (%, negative = inhibition) at 10uM” value came out at 19.9%. To `O=C(CCC1CCCN(Cc2cccc3c2OCO3)C1)NCc1ccc(F)c(F)c1` (stereo not drawn) belongs -74.4%; to `COc1cc(CNC2CCCC2)c(Br)cc1OC1CCCC1.Cl`, -45.9%; to `Cc1ccc2nc(NC(=O)CSc3nc(=O)n(CCN(C)C)c4c3CCCC4)sc2c1`, -50.2%.
